# About 83,000 compounds went through this panel and 20% of them were active in at least one assay; those are over-represented in the sample as a whole.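 Plates (96-well) were seeded with cells, treated with compound at one concentration, and incubated for 48 hours before percent growth was determined.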 Unmarked numbers belong to inactive results. Activity calls are given as the source filed them. How the source made its calls: active means growth percent below 10; inactive means the rest.
# Experiments:
# Assay in all cases: NCI-60 one-dose screen, 48 h (100 = growth as untreated, 0 = no growth, -100 = all killed)
# Settings in all cases: 10 µM unless noted
# SR leukemia = test system: SR leukemia
# RPMI-8226 leukemia = test system: RPMI-8226 leukemia
# OVCAR-8 ovarian = test system: OVCAR-8 ovarian
# OVCAR-4 ovarian = test system: OVCAR-4 ovarian
# SK-OV-3 ovarian = test system: SK-OV-3 ovarian
# IGROV1 ovarian = test system: IGROV1 ovarian
# OVCAR-3 ovarian = test system: OVCAR-3 ovarian
# HS 578T breast = test system: HS 578T breast
# NCI/ADR-RES ovarian = test system: NCI/ADR-RES ovarian
# OVCAR-5 ovarian = test system: OVCAR-5 ovarian
Compound,growth (SR leukemia),growth (RPMI-8226 leukemia),growth (OVCAR-8 ovarian),growth (OVCAR-4 ovarian),growth (SK-OV-3 ovarian),growth (IGROV1 ovarian),growth (OVCAR-3 ovarian),growth (HS 578T breast),growth (NCI/ADR-RES ovarian),growth (OVCAR-5 ovarian)
Cc1ccc(N(CC2=NCCN2)c2cccc(O)c2)cc1,95.3%,94.5%,95.2%,103%,105%,90.3%,112%,101%,104%,
CCCCN(CCCC)c1ccc(C(=N)c2ccc(N(C)C)cc2)cc1,-44.4% (active),-43.3% (active),-15.4% (active),7.13% (active),-7.53% (active),,-74.3% (active),-68.9% (active),-47.4% (active),-2.12% (active)
CN1CCN(C(=O)/C=C/c2ccc([N+](=O)[O-])o2)CC1,53.6%,82.3%,77.4%,76.3%,100%,,92%,69.2%,99.7%,127%
O=S(c1ccccc1)c1ccc2nnnn2n1 (stereo not drawn),85.2%,95.7%,,111%,114%,75.8%,83.8%,97.7%,106%,110%
O=C(Nc1ccc(-n2ccc3c(NC(=O)c4ccccc4)nccc32)cc1)c1ccc(Cl)c(C(F)(F)F)c1,-28.7% (active),-17.3% (active),,88.5%,53.9%,36%,22.9%,,,62.9%
Oc1ccc(Cl)cc1Sc1cc(Cl)ccc1O,90.4%,86.3%,90.8%,70.2%,106%,,77%,108%,101%,100%
C#C[C@@]1(O)[C@@H](CO)O[C@@H](n2cc(C(F)(F)F)c3c(N)ncnc32)[C@@H]1O,-6.19% (active),-33.6% (active),,15.8%,-7.5% (active),2.75% (active),-2.07% (active),-15.6% (active),,14.1%
COc1ccc(OCC(O)CN2CCN(c3ccc(Cl)cc3)CC2)cc1 (stereo not drawn),112%,98.9%,61.6%,79.8%,90.7%,,105%,123%,185%,
Cc1cc(Nc2ccc(Cl)c(Cl)c2)nc(N)n1,78%,80.9%,,92.8%,105%,114%,98.9%,92.6%,98.3%,105%
CCCCOc1c(N)cc(Cl)cc1C(=O)OCCN(CC)CC,79.5%,100%,,118%,94.5%,107%,108%,99.7%,,113%
CC1CCc2cc(F)cc3c(=O)c(C(=O)O)cn1c23 (stereo not drawn),95.4%,105%,97.5%,111%,108%,109%,114%,103%,94.8%,
CC(CN(C)C)CN1c2ccccc2CCc2ccccc21 (stereo not drawn),91.4%,90.4%,106%,78.7%,95%,62%,111%,86.4%,76.4%,
NS(=O)(=O)c1ccc(-n2nc(-c3ccc(Cl)cc3)ccc2=O)cc1,64.4%,99%,102%,100%,93.8%,,106%,88.2%,68.4%,99.9%
Oc1ccccc1/C=N/c1ccccn1,104%,78%,95%,106%,99.6%,,111%,143%,-97.1% (active),
CCOC(=O)n1cnc2c(Cl)ncnc21,110%,116%,65%,107%,94.2%,,112%,138%,246%,
CC(C)NCC(O)COc1ccc(CC(N)=O)cc1 (stereo not drawn),102%,99.1%,96.8%,105%,103%,97.4%,114%,104%,104%,

Compound,growth (SR leukemia),growth (RPMI-8226 leukemia),growth (OVCAR-8 ovarian),growth (OVCAR-4 ovarian),growth (SK-OV-3 ovarian),growth (IGROV1 ovarian),growth (OVCAR-3 ovarian),growth (HS 578T breast),growth (NCI/ADR-RES ovarian),growth (OVCAR-5 ovarian)
O=C(COc1ccc(Cl)cc1)N1CCN(Cc2ccc3c(c2)OCO3)CC1,97.8%,88.7%,91.8%,94.5%,93.5%,106%,99.2%,92.8%,92.6%,
COc1ccccc1P(c1ccccc1OC)c1ccccc1OC,107%,113%,66%,100%,91.2%,,108%,133%,172%,
CN(C)CC/C=C1\c2ccccc2Sc2ccc(Cl)cc21,62%,72%,69.2%,69.9%,74.1%,53.8%,74.4%,65.6%,63.2%,
CC(C)(C)OC(=O)NCc1cccc(N=C=S)c1,-4.27% (active),-38.9% (active),,57.1%,88.2%,43.1%,60.1%,66.1%,71.3%,65.2%
O=C(NC(=S)Nc1ccc(Cl)cc1)c1ccccc1,67.9%,95.3%,102%,85.6%,115%,,125%,127%,104%,84.8%
CC(Cc1cccc(C(F)(F)F)c1)NCCOC(=O)c1ccccc1 (stereo not drawn),92.4%,116%,110%,110%,106%,105%,115%,101%,92.9%,
CCN(CC)CC(=O)Nc1c(C)cccc1C,98.3%,114%,107%,104%,109%,106%,118%,110%,104%,
C=C1c2c(Cl)ccc(O)c2C(O)=C2C(=O)[C@]3(O)C(O)=C(C(N)=O)C(=O)[C@@H](N(C)C)[C@@H]3[C@@H](O)[C@H]12,-8.97% (active),13.2%,9.79% (active),23.7%,11.2%,-2.89% (active),-16.2% (active),5.86% (active),61.2%,
Cc1nssc1=S,97.6%,97%,,109%,110%,-13.5% (active),,98.3%,96.6%,94.6%
Nc1nc(=S)ss1,80.6%,,104%,106%,101%,133%,116%,98.2%,104%,114%
COc1cc2c(cc1OC)-c1c(oc3c4c(ccc3c1=O)OC(C)(C)C=C4)CO2,42.6%,49.3%,,41.8%,77.6%,85%,63.7%,99.8%,65.8%,89.3%
Cc1cn([C@]2(CF)O[C@H](CO)C2C)c(=O)[nH]c1=O (stereo partly drawn),181%,150%,,113%,122%,-29.1% (active),,110%,113%,94.5%
COc1cc(-c2nc(N)n(CC(=O)Nc3ccc(/C(C)=N\O)cc3)n2)cc(OC)c1OC,83%,94.3%,,112%,87.9%,96.8%,106%,82.1%,105%,114%
Cc1[nH]c2ccc(F)cc2c1CCNC(=O)C1CCN(C(=O)c2ccc(-c3ccccc3)cc2)CC1,8.16% (active),44.5%,,44.7%,63.8%,67.1%,63.8%,72.7%,49.6%,90.1%
COC(=O)c1oc2c(C(=O)/C=C/c3ccc(OC)cc3)c(OCCN3CCOCC3)ccc2c1C,-28% (active),-50.7% (active),,16%,17.9%,-4.01% (active),,-15.1% (active),9.24% (active),29.8%

# From PubChem BioAssay (NCI)
